Source: PubChem BioAssay (SRMLSC)
An excerpt weighted towards active compounds, which were near 6.8% of everything screened.
Abs 340nm: absorbance at 340 nm. fold change at 10 µM. 65,000 tested, under 10 active. compound absorbance at 340 nm, fold over control;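 active = at 10 µM dose, initial 340 nm absorbance at least 2 fold that of control wells; inactive = change under 2 fold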;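 also: initial absorbance extrapolated from kinetic A340 decline of NADH oxidation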
NADH coupling: inhibitors of enzymes used to reach an NAD/NADH endpoint. coupled PK/LDH NADH assays, four targets. IC50, µM (doses to about 10 µM). 65,000 compounds, 0.02% hits. AID 774;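 active = single-dose screening hits from any of four coupled enzyme assays that gave an IC50 when retested across doses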;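 also: the DPM-DC format reads NADH fluorescence rather than 340 nm absorbance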
Fluor 339 460: intrinsic fluorescence of library compounds, ex339/em460 – biochemical, MLSMR library, data from DPM-DC assay, artefact control, profiling panel; compound autofluorescence, ex339/em460 nm, NADH buffer; stronger effect = higher value; 1 = no-compound wells, NADH background; fluorescence fold increase at 10 µM; 65,000 compounds, 5.5% hits;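 active = at 10 µM, mean starting fluorescence two-fold or more over control wells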;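 also: signal is the first read of a kinetic run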
Spn PMK inh: S. pneumoniae PMK inhibition; purified PMK, PK/LDH-coupled NADH absorbance 340 nm; inhibition, % at 10 µM; 65,000 compounds, 0.49% hits; AID 539;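 active = top-ranked compounds by inhibition in the single 10 µM screen, taking a fixed number of the strongest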
DPM-DC inhibit: S. pneumoniae DPM-DC inhibition; 65,000 compounds, 0.49% hits; purified DPM-DC, PK/LDH coupled NADH fluorescence; calls only at 10 µM;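 active = the 320 compounds with the highest percent inhibition in the single-dose primary screen, excluding strongly autofluorescent ones, cut at about 32% in these data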;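 also: kinetic rate of NADH fluorescence loss reporting ADP formed by the decarboxylase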
MK inhibit: S. pneumoniae mevalonate kinase inhibition; purified MK, PK/LDH-coupled NADH absorbance 340 nm; inhibition, % at 10 µM; 65,000 compounds, 0.48% hits; AID 555;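 active = ranked among the strongest by inhibition in the single 10 µM screen, a fixed top-ranked set picked for dose follow-up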
Hits are given with their value; 0 = inactive; - = not tested or not shown.

SMILES | Abs 340nm | NADH coupling | Fluor 339 460 | Spn PMK inh | DPM-DC inhibit | MK inhibit
COc1ccc(-c2nc(N3CCOCC3)nc3n[nH]c(N)c23)cc1 | 0 | 0 | 0 | 0 | 0 | 0
c1ccc2c(c1)CCOC2CNCCCN1CCCCC1 (configuration not stated) | 0 | 0 | 0 | 0 | 0 | 0
COc1cccc(NC(=O)c2oc3ccccc3c2NC(=O)C(C)(C)C)c1 | 0 | 0 | 0 | 0 | 0 | 0
CN(C)c1cccc(C(=O)OCC(=O)NCC2CCCO2)c1 (configuration not stated) | 0 | 0 | 0 | 0 | 0 | 0
COc1cccc(C2C(C(=O)OCc3ccccc3)=C(C)Nc3ncnn32)c1OC (configuration not stated) | 0 | 0 | 0 | 0 | 0 | 0
CC(C)CCNC(=O)Cn1c(NCCC(C)C)nc2c1c(=O)n(C)c(=O)n2C | 0 | 0 | 0 | 0 | 0 | 0
CC1(C)Cc2nc3oc4c(N(CCO)Cc5ccccc5)ncnc4c3cc2CO1 | 0 | 0 | 2.4 | 0 | 0 | 0
Cc1cccc(S(=O)(=O)c2c(N)n(/N=C/c3ccco3)c3nc4ccccc4nc23)c1 | 0 | 0 | 3.1 | 0 | 0 | 0
Cc1cc(NC(=O)c2cc(-c3ccncc3)nc3c(C)cccc23)no1 | 0 | 0 | 2.7 | 0 | 0 | 0
Nn1c(SCC(=O)Nc2ccccc2)nnc1-c1cccnc1 | 0 | 0 | 0 | 0 | 0 | 0
COc1cc2c(cc1OC)-c1cc(NC3CC3)nc(=O)n1CC2 | 0 | 0 | 0 | 0 | 0 | 0
c1ccn2c(c1)nc1c2nc2ccccn21 | 0 | 0 | 3.8 | 0 | - | 0
